Assay [1] in a line: BSK_LPS_SRB: Viability Assessment in the BioMAP Diversity Plus: LPS Assay (AID 2283079).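 Also: total protein by sulforhodamine B absorbance as a cytotoxicity measure; measured one day after compound addition; fitted in both directions against DMSO so loss or gain of signal counts.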 To be noted: primary human HUVEC with PBMC. In outline:
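Cytotoxicity endpoint in human endothelial–PBMC co-culture: 24 h exposure, then SRB (0.1%) staining, 560 nm read.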

Read-out in assay [2]: Interleukin-1 alpha (IL1a), IL1A (gene 3552)
Briefly: BSK_LPS_IL1a: BioMAP Diversity Plus: LPS Assay for Interleukin-1 alpha (IL1a) Biomarker Activity (AID 2283080). To be noted: primary human HUVEC with PBMC; actives raise or lower the signal. In outline:
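Primary human HUVEC and PBMC co-culture stimulated with LPS is dosed and harvested at 24 h. Both increases and decreases in ELISA-measured IL-1a are scored relative to DMSO.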

Read-out in assay [3]: Monocyte Chemoattractant Protein-1 (MCP1), CCL2 (gene 6347)
Put plainly: BSK_LPS_MCP1: BioMAP Diversity Plus: LPS Assay for Monocyte Chemoattractant Protein-1 (MCP1) Biomarker Activity (AID 2283081). The note with it: primary human HUVEC with PBMC; actives raise or lower the signal. The essentials:
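Values derive from bidirectional fitting against DMSO of ELISA-measured MCP-1 in a human primary endothelial and mononuclear cell co-culture, 24 h after chemical addition under LPS activation.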

Assay [4] is described as follows: BSK_LPS_PGE2: BioMAP Diversity Plus: LPS Assay for Prostaglandin E2 (PGE2) Biomarker Activity (AID 2283082). The note with it: primary human HUVEC with PBMC; actives raise or lower the signal. In outline: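 HUVEC plus PBMC co-culture stimulated with LPS; secreted PGE2 quantified by ELISA 24 h after chemical dosing. Activity fitted bidirectionally against DMSO as negative control and baseline; parallel SRB total-protein staining served as cytotoxicity check.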

Read-out in assay [5]: Macrophage colony-stimulating factor (MCSF), CSF1 (gene 1435)
Briefly: BSK_LPS_MCSF: BioMAP Diversity Plus: LPS Assay for Macrophage colony-stimulating factor (MCSF) Biomarker Activity (AID 2283083). To be noted: primary human HUVEC with PBMC; actives raise or lower the signal. The essentials:
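Bidirectional fit versus DMSO of ELISA-measured M-CSF in co-cultured human umbilical vein endothelial cells and PBMC, sampled 24 h after dosing.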

Read-out in assay [6]: Tissue Factor, F3 (gene 2152)
Put plainly: BSK_LPS_TissueFactor: BioMAP Diversity Plus: LPS Assay for Tissue Factor Biomarker Activity (AID 2283084). To be noted: primary human HUVEC with PBMC; actives raise or lower the signal. In outline:
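Read-out: CD142 ELISA, 24 h. System: LPS-driven human endothelial/PBMC co-culture. Analysis: up- or down-signal fitted against DMSO.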

Read-out in assay [7]: Tumor necrosis factor (Homo sapiens) (UniProt P01375)
Put plainly: BSK_LPS_TNFa: BioMAP Diversity Plus: LPS Assay for Tumour Necrosis Factor alpha (TNFa) Biomarker Activity (AID 2283085). To be noted: primary human HUVEC with PBMC; actives raise or lower the signal. In outline: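 Human umbilical vein endothelial cells co-cultured with PBMC were exposed to test chemical and TNFa measured by ELISA 24 h after dosing. Bidirectional curve fitting was done relative to DMSO as negative control and baseline.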

Read-out in assay [8]: Vascular cell adhesion molecule 1 (VCAM1), VCAM1 (gene 7412)
Put plainly: BSK_LPS_VCAM1: BioMAP Diversity Plus: LPS Assay for Vascular cell adhesion molecule 1 (VCAM1) Biomarker Activity (AID 2283086). The note with it: primary human HUVEC with PBMC; actives raise or lower the signal. In outline:
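Human umbilical vein endothelial cells co-cultured with peripheral blood mononuclear cells under LPS stimulation were exposed to test chemical for 24 h. VCAM-1 levels were then measured by ELISA, with bidirectional curve fitting relative to DMSO as negative control and baseline.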

Read-out in a further assay: CD38, CD38 (gene 952)
Put plainly: BSK_SAg_CD38: BioMAP Diversity Plus: SAg Assay for CD38 Biomarker Activity (AID 2283087). The note with it: primary human HUVEC with PBMC; actives raise or lower the signal. The essentials:
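Fluorescence ELISA of cell-surface CD38 served as the read-out, with either increase or decrease fitted against DMSO controls. Cells were a human umbilical vein endothelium plus PBMC co-culture under SEB/TSST-1 stimulation, measured 24 h after dosing.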

Read-out in a further assay: CD40, CD40 (gene 958)
Briefly: BSK_SAg_CD40: BioMAP Diversity Plus: SAg Assay for CD40 Biomarker Activity (AID 2283088). To be noted: primary human HUVEC with PBMC; actives raise or lower the signal. The essentials: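 Endpoint derived by fitting increases or decreases versus DMSO controls. CD40 is detected by fluorescence ELISA in a human vascular co-culture of endothelium and PBMC at 24 h.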

Read-out in a further assay: CD69, CD69 (gene 969)
Put plainly: BSK_SAg_CD69: BioMAP Diversity Plus: SAg Assay for CD69 Biomarker Activity (AID 2283089). To be noted: primary human HUVEC with PBMC; actives raise or lower the signal. In outline: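 Values derive from bidirectional fitting relative to DMSO vehicle. Cells: umbilical vein endothelium plus peripheral blood mononuclear cells, treated 24 h before fluorescent ELISA for CD69.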

Read-out in assay [9]: Monocyte Chemoattractant Protein-1 (MCP1), CCL2 (gene 6347)
Put plainly: BSK_SAg_MCP1: BioMAP Diversity Plus: SAg Assay for Monocyte Chemoattractant Protein-1 (MCP1) Biomarker Activity (AID 2283090). To be noted: primary human HUVEC with PBMC; actives raise or lower the signal. The essentials:
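MCP-1 levels in the endothelial–PBMC SAg co-culture were quantified by ELISA at 24 h post-dosing; both increases and decreases versus DMSO scored. Cytotoxicity monitored by SRB total protein in parallel cultures.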

Read-out in assay [10]: E-selectin (Homo sapiens) (UniProt P16581)
Briefly: BSK_SAg_Eselectin: BioMAP Diversity Plus: SAg Assay for Eselectin Biomarker Activity (AID 2283091). The note with it: primary human HUVEC with PBMC; actives raise or lower the signal. The essentials: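 Endpoint values derive from bidirectional fitting relative to DMSO, using ELISA-measured E-selectin in a human vascular co-culture (umbilical vein endothelium plus PBMC) sampled 24 h after dosing.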

Read-out in assay [11]: Monokine induced gamma interferon (MIG), CXCL9 (gene 4283)
Briefly: BSK_SAg_MIG: BioMAP Diversity Plus: SAg Assay for Monokine induced gamma interferon (MIG) Biomarker Activity (AID 2283092). The note with it: primary human HUVEC with PBMC; actives raise or lower the signal. In outline:
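Values reflect bidirectional fitting of ELISA-measured MIG against DMSO vehicle, taken 24 h after dosing of a co-culture of human umbilical vein endothelial cells and peripheral blood mononuclear cells.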

The nature of assay [12]: BSK_SAg_PBMCCytotoxicity: PBMC Cytotoxicity Assessment in the BioMAP Diversity Plus: SAg Assay (AID 2283093).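 Also: PBMC viability measured as Alamar Blue reduction fluorescence at 546/580 nm; fitted both ways against DMSO so a hit may be loss or gain of signal.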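 As to AC50: PBMC superantigen activated with SEB plus TSST-1 one hour after compound addition.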 To be noted: primary human HUVEC with PBMC. In outline:
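Human umbilical vein endothelial cells co-cultured with PBMC; PBMC (75,000/well) pre-treated with compound 1 h, then activated with SEB and TSST-1 (20 ng/mL final each) for 90 h. Alamar Blue added 6 h, fluorescence 546/580 nm; bidirectional fit versus DMSO.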

Read-out in assay [13]: Interleukin-8 (IL8), CXCL8 (gene 3576)
Put plainly: BSK_SAg_IL8: BioMAP Diversity Plus: SAg Assay for Interleukin-8 (IL8) Biomarker Activity (AID 2283094). The note with it: primary human HUVEC with PBMC; actives raise or lower the signal. In outline: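 Human umbilical vein endothelial cells co-cultured with peripheral blood mononuclear cells; IL-8 measured by ELISA 24 h after chemical dosing. Bidirectional concentration-response fitting used DMSO as negative control and activity baseline.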

The nature of assay [14]: BSK_SAg_Proliferation: Cell Proliferation Assessment in the BioMAP Diversity Plus: SAg Assay (AID 2283095).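 Also: relative cell number as total protein by SRB absorbance in sub-confluent culture.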 The note with it: primary human HUVEC with PBMC. In outline: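 Human umbilical vein endothelial cells co-cultured with peripheral blood mononuclear cells; total protein measured by sulforhodamine B staining (0.1% SRB after 10% TCA fixation), absorbance at 560 nm, at 96 h. Bidirectional fit against DMSO baseline.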

Assay [15] is described as follows: BSK_SAg_SRB: Viability Assessment in the BioMAP Diversity Plus: SAg Assay (AID 2283096).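 Also: cells read one day after compound addition; hits may be either gain or loss of signal compared with DMSO.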 The note with it: primary human HUVEC with PBMC. In outline: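 Endothelial/PBMC primary human co-culture; compound 24 h; fix 10% TCA, stain 0.1% SRB, A560; protein content as cytotoxicity proxy; bidirectional curve fit, DMSO = baseline.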
Assay [16] has as its target human CYP19A1, CYP19A1 (gene 1588) (UniProt P11511). Put plainly: NVS_ADME_hCYP19A1: NovaScreen (NVS) CYP450-related Enzyme Activity (ADME) Assay for human CYP19A1 (AID 2283098; active = hit-call score of the fitted dose curve at least 0.9, where 1 is the maximum). The essentials: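 Cell-free enzyme assay with recombinant protein and a specific fluorogenic substrate, read by fluorescence intensity 0.5 h after dosing. Primary screen ran in duplicate at 10 uM; actives were retested in concentration series. Loss of signal versus acetonitrile baseline.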

Assay [17] concerns the target human CYP2A6, CYP2A6 (gene 1548) (UniProt P11509). Put plainly: NVS_ADME_hCYP2A6: NovaScreen (NVS) CYP450-related Enzyme Activity (ADME) Assay for human CYP2A6 (AID 2283099; active = hit-call score of the fitted dose curve at least 0.9, where 1 is the maximum). In outline: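 Loss of fluorescence signal relative to acetonitrile vehicle reported CYP2A6 inhibition in a cell-free system using insect-cell-derived enzyme. Readings were taken at 0.5 h; top concentration in follow-up dose series was 20 uM.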

Values joined by “and” are separate entries in the source; they are usually repeats but may differ in a detail not shown here. Identical values can stand only once. Inconclusive results are not listed. A structure can be active in one record and inactive in another. Active and inactive are the calls of the source. The calls were made as follows, unless noted: active = hit-call score of the fitted dose curve at least 0.9, where 1 is the maximum; inactive = score below 0.9.

Tumor necrosis factor (Homo sapiens), sequence (P01375 whole entry, looked up): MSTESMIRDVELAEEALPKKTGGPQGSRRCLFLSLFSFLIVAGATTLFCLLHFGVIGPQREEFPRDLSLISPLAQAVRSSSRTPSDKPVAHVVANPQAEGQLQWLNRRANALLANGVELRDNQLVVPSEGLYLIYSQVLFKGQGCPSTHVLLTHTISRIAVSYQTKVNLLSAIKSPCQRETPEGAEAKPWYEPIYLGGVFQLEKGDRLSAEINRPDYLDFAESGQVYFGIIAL
E-selectin (Homo sapiens), sequence (P16581 whole entry, looked up): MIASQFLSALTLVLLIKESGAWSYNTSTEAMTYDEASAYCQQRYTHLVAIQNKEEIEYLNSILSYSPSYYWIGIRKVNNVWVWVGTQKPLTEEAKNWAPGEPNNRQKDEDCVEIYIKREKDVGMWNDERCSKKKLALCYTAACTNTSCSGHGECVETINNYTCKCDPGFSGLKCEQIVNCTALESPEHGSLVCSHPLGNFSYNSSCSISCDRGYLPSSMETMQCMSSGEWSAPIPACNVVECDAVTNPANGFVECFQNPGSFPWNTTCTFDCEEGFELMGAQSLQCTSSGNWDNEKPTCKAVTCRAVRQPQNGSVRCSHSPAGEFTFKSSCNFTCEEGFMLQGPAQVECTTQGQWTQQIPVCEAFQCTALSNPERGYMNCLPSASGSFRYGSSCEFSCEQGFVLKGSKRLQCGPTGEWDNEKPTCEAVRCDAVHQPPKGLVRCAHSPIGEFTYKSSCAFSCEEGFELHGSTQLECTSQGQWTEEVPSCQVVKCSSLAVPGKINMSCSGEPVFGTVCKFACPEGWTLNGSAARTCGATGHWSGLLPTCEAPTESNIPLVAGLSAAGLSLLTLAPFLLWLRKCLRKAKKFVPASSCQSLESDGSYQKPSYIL
human CYP19A1, CYP19A1 (gene 1588), sequence (P11511 whole entry, looked up): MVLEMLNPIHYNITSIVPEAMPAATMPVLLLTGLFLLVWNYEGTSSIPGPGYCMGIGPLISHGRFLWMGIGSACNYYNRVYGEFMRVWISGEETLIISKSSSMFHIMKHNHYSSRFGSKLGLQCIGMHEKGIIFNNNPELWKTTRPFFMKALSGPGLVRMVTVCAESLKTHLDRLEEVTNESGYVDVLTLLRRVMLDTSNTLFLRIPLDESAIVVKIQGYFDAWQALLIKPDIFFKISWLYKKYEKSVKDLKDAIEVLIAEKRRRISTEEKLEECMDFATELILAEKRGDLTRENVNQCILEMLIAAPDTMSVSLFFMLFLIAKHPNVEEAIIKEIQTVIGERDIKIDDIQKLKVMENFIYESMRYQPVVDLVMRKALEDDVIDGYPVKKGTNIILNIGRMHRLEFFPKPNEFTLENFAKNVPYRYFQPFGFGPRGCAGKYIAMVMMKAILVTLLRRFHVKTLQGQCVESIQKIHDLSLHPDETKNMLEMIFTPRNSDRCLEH
human CYP2A6, CYP2A6 (gene 1548), sequence (P11509 whole entry, looked up): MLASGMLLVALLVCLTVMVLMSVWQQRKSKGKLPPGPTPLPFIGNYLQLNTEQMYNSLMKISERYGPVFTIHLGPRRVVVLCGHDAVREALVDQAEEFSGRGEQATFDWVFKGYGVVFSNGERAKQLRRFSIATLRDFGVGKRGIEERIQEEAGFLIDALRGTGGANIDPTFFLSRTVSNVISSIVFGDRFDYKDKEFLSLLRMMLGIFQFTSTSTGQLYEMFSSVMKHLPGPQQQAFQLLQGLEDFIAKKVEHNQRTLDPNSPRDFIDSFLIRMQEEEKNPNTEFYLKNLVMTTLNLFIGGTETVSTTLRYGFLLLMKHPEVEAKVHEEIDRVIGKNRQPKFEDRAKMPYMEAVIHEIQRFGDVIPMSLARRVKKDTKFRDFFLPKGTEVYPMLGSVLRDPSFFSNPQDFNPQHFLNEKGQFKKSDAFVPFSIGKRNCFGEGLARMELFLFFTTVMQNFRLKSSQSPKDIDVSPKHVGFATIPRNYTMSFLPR

For the compound `COC(=O)c1cccc(C)c1S(=O)(=O)NC(=O)Nc1nc(OCC(F)(F)F)nc(N(C)C)n1`, the outcome in assay [1], in assay [2], in assay [3], in [4], in assay [5] and in assay [6] was inactive. Moreover, the outcome in assay [7] is “inactive”; in [8], “inactive”; with CD38, CD38 (gene 952), “inactive”; with CD40, CD40 (gene 958) it was “inactive”; with CD69, CD69 (gene 969), “inactive”; in assay [9], “inactive”. The result in assay [10], in [11], in assay [12], in assay [13], in assay [14] and in [15] was inactive.

Turning to `C[C@]12CC[C@@H]3c4ccc(O)cc4C[C@@H](CCCCCCCCCS(=O)CCCC(F)(F)C(F)(F)F)[C@H]3[C@@H]1CC[C@@H]2O` (stereo not given in full), the result in [1], in [2], in [3], in [4], in assay [5] and in assay [6] was inactive. The outcome is “inactive” in assay [7]; “inactive” in [8]; “inactive” in the assay with CD38, CD38 (gene 952); “inactive” with CD40, CD40 (gene 958); “inactive” with CD69, CD69 (gene 969); “inactive” in [9]. The result in assay [11], in assay [12], in assay [13], in [14] and in [15] was inactive. Also, the concentration at half-maximal activity (AC50) – broadly, the concentration giving half of the maximal activity seen – in [10] is 3.51 µM (active).

Take `S=C(S)NCCNC(=S)S.[Mn+2].[S-]C([S-])=NCCN=C([S-])[S-].[Zn+2]`: the outcome in assay [1], in assay [2], in assay [3], in [4], in assay [5] and in assay [6] was inactive. For the same compound, the outcome was “inactive” in assay [7]; “inactive” in assay [8]; “inactive” with CD38, CD38 (gene 952); “inactive” with CD40, CD40 (gene 958); “inactive” in the assay with CD69, CD69 (gene 969); “inactive” in [9]. The outcome in assay [10], in assay [11], in assay [12], in assay [13], in assay [14] and in assay [15] was inactive. The compound was classed as inactive in [16] and in assay [17]. The half-maximal activity concentration (AC50) in [7] was 2.39 µM (active); in assay [8], 8.85 µM (active); in assay [10] it was 12.4 µM (active); in assay [12], 7.86 µM (active) and 20 µM (active).

The record behind these values is PubChem BioAssay (EPA / NIEHS).
